Source: PubChem
CYP2C9 act: increases human cytochrome P450 2C9 activity. AID 1024. 96,000 tested, 1.4% active. activation factor at 5 µM. recombinant CYP2C9, luciferin-H conversion, luminescence; hits give high values; factor 1 = untreated enzyme, 0 = blocked. P11712;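 active = activation factor of 2 or more for CYP2C9 at a 5 µM dose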
CYP2C9 inh: human CYP2C9 inhibition. P11712. CYP2C9 Supersomes, luciferin-H conversion, luminescence. 96,000 tested, 20% active. inhibition, % at 5 µM;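 active = blocking of liver enzyme CYP2C9 beyond about 50% at 5 µM, limit read from the data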
EphB4 ephrin blk: EphB4-ephrin-B2 interaction antagonism. P54760. inhibition, % at 7 µM. EphB4 LBD / TNYL-RAW-Alexa532 peptide, fluorescence polarization. 97,000 tested, 0.15% active;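 active = inhibition above the screen-wide mean inhibition plus 3 SD, cut at about 15% in these data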
CYP2C19 activ: activators of human cytochrome P450 2C19 | P33261 | activation factor at 5 µM | AID 1025 | 96,000 tested, under 10 active | recombinant CYP2C19, luciferin-H EGE luminescence; hits give high values; 0 = fully inhibited enzyme, 1 = untreated enzyme;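 active = activation factor of at least 2 at 5 µM in the primary screen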
Target sequence (P33261 whole entry, looked up): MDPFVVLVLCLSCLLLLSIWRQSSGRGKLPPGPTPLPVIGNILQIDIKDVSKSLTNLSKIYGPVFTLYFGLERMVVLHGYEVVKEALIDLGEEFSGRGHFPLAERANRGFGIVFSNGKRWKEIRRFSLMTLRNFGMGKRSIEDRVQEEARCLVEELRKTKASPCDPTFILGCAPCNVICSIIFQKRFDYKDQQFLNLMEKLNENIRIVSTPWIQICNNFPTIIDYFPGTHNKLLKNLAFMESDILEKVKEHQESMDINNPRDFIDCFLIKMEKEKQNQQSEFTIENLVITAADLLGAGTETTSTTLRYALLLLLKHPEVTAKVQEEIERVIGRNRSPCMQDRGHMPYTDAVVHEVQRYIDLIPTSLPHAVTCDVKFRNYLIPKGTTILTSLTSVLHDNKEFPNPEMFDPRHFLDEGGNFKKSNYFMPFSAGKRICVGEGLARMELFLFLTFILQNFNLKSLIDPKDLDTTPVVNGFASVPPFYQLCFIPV
CYP2C19 inhib: blocks human cytochrome P450 2C19. inhibition, % at 5 µM. CYP2C19 Supersomes, luciferin-H EGE luminescence, 30 min. 96,000 tested, 21% active. AID 778;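 active = CYP2C19 inhibition above a set limit at 5 µM in the primary screen, cut at about 50% in these data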
Hits are given with their value. Compounds with a hit are over-represented: about 27% of the library has one in this group of screens.

How did Cc1occc1-c1nnc(SCC(=O)c2ccc(Cl)cc2)n1CC1CCCO1 (configuration not stated) do in these assays?
CYP2C9 act: inactive; CYP2C9 inh: inactive; EphB4 ephrin blk: inactive; CYP2C19 activ: inactive; CYP2C19 inhib: inactive

How did COC(=O)c1ccc(NC(=O)CSCC(=O)OCC(=O)c2ccc(Br)cc2)cc1 do in these assays?
CYP2C9 act: inactive; CYP2C9 inh: inactive; EphB4 ephrin blk: inactive; CYP2C19 activ: inactive; CYP2C19 inhib: inactive

Results for Cc1cc(Cl)c(S(=O)(=O)N2CCCC2)cc1OCC(=O)NC1CCCCC1 ?
CYP2C9 act: inactive; CYP2C9 inh: 77; EphB4 ephrin blk: inactive; CYP2C19 activ: inactive; CYP2C19 inhib: 95

Results for O=C1CC(c2ccc3c(c2)OCO3)c2cc3c(cc2N1)OCCO3 (configuration not stated) ?
CYP2C9 act: inactive; CYP2C9 inh: 91.4; EphB4 ephrin blk: inactive; CYP2C19 activ: inactive; CYP2C19 inhib: 78.1

What do the screens show for `Cn1c(O)c(C=NC(CC(N)=O)C(=O)O)c(=O)n(C)c1=O` (configuration not stated)?
CYP2C9 act: inactive; CYP2C9 inh: inactive; EphB4 ephrin blk: inactive; CYP2C19 activ: inactive; CYP2C19 inhib: inactive

What do the screens show for `O=C(Nc1cccc(-c2cn3ccsc3n2)c1)c1ccccc1`?
CYP2C9 act: inactive; CYP2C9 inh: 85; EphB4 ephrin blk: inactive; CYP2C19 activ: inactive; CYP2C19 inhib: 59

Results for CCCCNC(=O)Nc1ccnn1C1CCCCC1 ?
CYP2C9 act: inactive; CYP2C9 inh: inactive; CYP2C19 activ: inactive; CYP2C19 inhib: 56.8

What do the screens show for `COc1ccc(S(=O)(=O)N(C)CC(=O)Nc2ccc(C(F)(F)F)cc2)cc1Cl`?
CYP2C9 act: inactive; CYP2C9 inh: 57; EphB4 ephrin blk: inactive; CYP2C19 activ: inactive; CYP2C19 inhib: inactive

What do the screens show for `CCOC(=O)N1CCN(Cc2ccccn2)CC1`?
CYP2C9 act: inactive; CYP2C9 inh: inactive; EphB4 ephrin blk: inactive; CYP2C19 activ: inactive; CYP2C19 inhib: inactive

How did COC(=O)c1cc2sc(Cl)cc2n1Cc1nc(-c2cccc(C)c2)oc1C do in these assays?
CYP2C9 act: inactive; CYP2C9 inh: inactive; EphB4 ephrin blk: inactive; CYP2C19 activ: inactive; CYP2C19 inhib: inactive

Results for Cc1cc(C)cc(OCC(=O)OCC(=O)NCc2ccco2)c1 ?
CYP2C9 act: inactive; CYP2C9 inh: inactive; EphB4 ephrin blk: inactive; CYP2C19 activ: inactive; CYP2C19 inhib: inactive

Results for Cc1c(C(=O)N2CCCC2)nnn1-c1nonc1N ?
CYP2C9 act: inactive; CYP2C9 inh: inactive; EphB4 ephrin blk: inactive; CYP2C19 activ: inactive; CYP2C19 inhib: 52.2

Results for COc1cccc(C(c2sc3nc(C)nn3c2O)N2CCN(C(=O)c3ccco3)CC2)c1 (configuration not stated) ?
CYP2C9 act: inactive; CYP2C9 inh: inactive; CYP2C19 activ: inactive; CYP2C19 inhib: inactive

Results for COc1ccc(C(=O)OC(C(=O)c2ccc(C)cc2)c2ccccc2)cc1 (configuration not stated) ?
CYP2C9 act: inactive; CYP2C9 inh: 57; EphB4 ephrin blk: inactive; CYP2C19 activ: inactive; CYP2C19 inhib: inactive

How did CCCCOC(=O)Cn1cnc2ccc(Br)cc2c1=O do in these assays?
CYP2C9 act: inactive; CYP2C9 inh: inactive; EphB4 ephrin blk: inactive; CYP2C19 activ: inactive; CYP2C19 inhib: inactive

Results for COc1ccc(NC(=O)C(c2ccccc2)N(C)C(=O)CNC(C)=O)cc1 (configuration not stated) ?
CYP2C9 act: inactive; CYP2C9 inh: inactive; EphB4 ephrin blk: inactive; CYP2C19 activ: inactive; CYP2C19 inhib: inactive

Results for COc1cccc(OCCSc2nnc3sc4ccccc4n23)c1 ?
CYP2C9 act: inactive; CYP2C9 inh: inactive; EphB4 ephrin blk: inactive; CYP2C19 activ: inactive; CYP2C19 inhib: 50

Results for COc1ccc(C(=O)CSc2nnnn2Cc2ccccc2)cc1 ?
CYP2C9 act: inactive; CYP2C9 inh: inactive; EphB4 ephrin blk: inactive; CYP2C19 activ: inactive; CYP2C19 inhib: 60

How did COc1ccc(-c2cc(NCCc3ccncc3)n3ncnc3n2)cc1 do in these assays?
CYP2C9 act: inactive; CYP2C9 inh: 70; CYP2C19 activ: inactive; CYP2C19 inhib: inactive

What do the screens show for `COc1ccc(F)cc1S(=O)(=O)N1CC(C)CC(C)C1` (configuration not stated)?
CYP2C9 act: inactive; CYP2C9 inh: inactive; EphB4 ephrin blk: inactive; CYP2C19 activ: inactive; CYP2C19 inhib: 65
